In the library only some 6.8% were active in any assay of this set; here they are far more common.
T cruzi growth-1 = T. cruzi proliferation inhibition. T. cruzi beta-gal in NIH3T3, GalScreen luminescence, 90 h. inhibition, % at 8.34 µM. 5.9% of 77,000 active;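 active means mean inhibition above about 93%, with at least 55% of replicates each passing it, limit read from the data, passing the limit was not always enough; inconclusive means only one of those two conditions holds; inactive means neither condition holds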
C diff HTS = C. difficile growth inhibition; Clostridium difficile clinical isolate growth, OD600, 24 h; stronger effect = lower value; growth activity, negative = inhibition, % at 16 µg/mL (by protocol); 0.25% of 86,000 active;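 active means mean growth activity at or below -80% and every replicate also at or below -80%; inconclusive means mean at or below -80% but some replicate above -80%; inactive means mean growth activity above -80%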
Pf Dd2 growth = blocks growth of Plasmodium falciparum Dd2 parasites; activity change, % at 10 µM; AID 1159554; P. falciparum Dd2 growth, SYBR Green, 72 h; stronger effect = lower value; 2.3% of 94,000 active; in the data active means activity change below about -80%; inconclusive means no clear call, values can overlap the other calls
T cruzi growth-2 = blocks T. cruzi growth in NIH3T3 host cells; shares compounds with T cruzi growth-1; T. cruzi beta-gal in NIH3T3, GalScreen luminescence, 90 h; inhibition, % at 8.35 µM; 72% of 5,600 active; AID 651739;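 active means mean replicate inhibition above about 95% and at least 55% of replicates individually reaching it, limit read from the data; inconclusive means only one of the two criteria is met; inactive means neither criterion is met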
T cruzi growth-3 = Trypanosoma cruzi proliferation inhibition; shares compounds with T cruzi growth-1; T. cruzi beta-gal in NIH3T3, GalScreen luminescence, 90 h; 21% of 5,600 active; inhibition, % at 2.09 µM;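 active means mean inhibition above about 95%, with at least 55% of replicates also reaching it, limit read from the data; inconclusive means meets just one of the two conditions; inactive means meets neither condition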
NIH3T3 tox = NIH/3T3 (mouse) viability loss; shares compounds with T cruzi growth-1; NIH/3T3 viability, CellTiter-Glo ATP luminescence, 90 h; cytotoxicity (signal decrease), % at 8.35 µM; 14% of 5,600 active; AID 651742;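 active means mean signal decrease across replicates above about 35% based on untreated-well scatter, with enough replicates individually passing, limit read from the data; inconclusive means no rule stated though some were filed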
3T3 cytotox 2 = NIH/3T3 (mouse) viability loss; shares compounds with T cruzi growth-1; NIH/3T3 viability, CellTiter-Glo ATP luminescence, 90 h; inhibition, % at 24.9 µM; 56% of 5,600 active;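 active means mean loss of cell viability signal at or above a set limit, and enough replicates individually reaching it; inconclusive means meets only the mean limit or only the replicate share; inactive means meets neither condition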
Large screens that a line does not name were inactive (follow-up assays come after a bar, where shown).

COc1ccccc1NC(=O)N1CCCCN2[C@@H](CO)[C@@H](c3ccc(-c4cccc(C#N)c4)cc3)[C@@H]2C1	none
COc1ccccc1C#Cc1ccc([C@H]2[C@@H](CO)N3CCCCN(C(=O)C4CCC4)C[C@@H]23)cc1	T cruzi growth-1 106 | T cruzi growth-2 111 | T cruzi growth-3 inconclusive | NIH3T3 tox 50 | 3T3 cytotox 2 74
Cn1cnc(S(=O)(=O)N2CC[C@@H]3[C@H]2c2cc(-c4ccccc4)ccc2N[C@@H]3CO)c1	T cruzi growth-1 inconclusive | T cruzi growth-2 110 | T cruzi growth-3 inconclusive | NIH3T3 tox inactive | 3T3 cytotox 2 inactive
CCCNC(=O)C[C@@H]1C[C@H]2c3cc(NC(=O)c4ccc5c(c4)OCO5)ccc3O[C@H]2[C@H](CO)O1	none
CCCN(C)C[C@H]1OCCCC[C@@H](C)Oc2ccc(NC(=O)C3CCCCC3)cc2C(=O)N([C@@H](C)CO)C[C@H]1C	T cruzi growth-1 102, Pf Dd2 growth -81 | T cruzi growth-2 104 | T cruzi growth-3 inactive | NIH3T3 tox inactive | 3T3 cytotox 2 inactive
CCC(=O)N(C)C[C@@H]1Oc2cc(C#CC3CCCCC3)ccc2S(=O)(=O)N([C@@H](C)CO)C[C@H]1C	T cruzi growth-1 114 | T cruzi growth-2 98 | T cruzi growth-3 inactive | NIH3T3 tox inactive | 3T3 cytotox 2 80
C[C@@H]1CCCCO[C@@H](CN(C)CC2CC2)[C@@H](C)CN([C@H](C)CO)C(=O)c2cc(NC(=O)Nc3ccc4c(c3)OCO4)ccc2O1	Pf Dd2 growth inconclusive (no result: C diff HTS)
C[C@@H]1CN([C@@H](C)CO)S(=O)(=O)c2ccc(-c3ccccc3)cc2O[C@@H]1CN(C)Cc1cccnc1	none
COc1cccc(-c2ccc3c(c2)O[C@@H](CN(C)C(=O)C2CC2)[C@H](C)CN([C@H](C)CO)S3(=O)=O)c1	none (no result: C diff HTS)
C[C@@H]1CCCCO[C@@H](CN(C)C(=O)NC2CCCCC2)[C@H](C)CN([C@@H](C)CO)C(=O)c2cc(NS(=O)(=O)c3ccc(Cl)cc3)ccc2O1	none
C/C=C/c1ccc([C@@H]2[C@@H](C#N)N(S(=O)(=O)c3cccc(F)c3)[C@@H]2CO)cc1	T cruzi growth-1 107 | T cruzi growth-2 inactive | T cruzi growth-3 inactive | NIH3T3 tox inactive | 3T3 cytotox 2 25
C[C@H](CO)N1C[C@H](C)[C@H](CN(C)C(=O)C2CC2)OCc2ccccc2-c2c(n(C)c3ccccc23)C1=O	T cruzi growth-1 inconclusive | T cruzi growth-2 inactive | T cruzi growth-3 inactive | NIH3T3 tox inactive | 3T3 cytotox 2 38.4
OC[C@@H]1[C@@H](c2ccc(C#Cc3ccccc3F)cc2)[C@H]2CN(CC3CCOCC3)CCCCN12	none
C[C@H]1CN([C@@H](C)CO)S(=O)(=O)c2ccc(/C=C/c3ccccc3)cc2O[C@@H]1CN(C)C(=O)Nc1ccc(F)cc1	T cruzi growth-1 127 | T cruzi growth-2 101 | T cruzi growth-3 inactive | NIH3T3 tox inactive | 3T3 cytotox 2 60
CCCN(C)C[C@H]1OCCCC[C@H](C)Oc2ccc(NC(=O)C3CCCCC3)cc2C(=O)N([C@H](C)CO)C[C@H]1C	T cruzi growth-1 108 | T cruzi growth-2 99 | T cruzi growth-3 inactive | NIH3T3 tox inactive | 3T3 cytotox 2 inactive
CC(C)NC(=O)Nc1cccc2c1O[C@H](CN(C)C)[C@H](C)CN([C@H](C)CO)C2=O	none
CCCN(C)C[C@@H]1OCCCC[C@H](C)Oc2ccc(NC(=O)CCCN(C)C)cc2C(=O)N([C@@H](C)CO)C[C@@H]1C	T cruzi growth-1 inconclusive | T cruzi growth-2 inactive | T cruzi growth-3 inactive | NIH3T3 tox inactive | 3T3 cytotox 2 inactive
CC(C)C#Cc1ccc2c(c1)O[C@@H](CN(C)C(=O)Nc1ccccc1)[C@@H](C)CN([C@H](C)CO)S2(=O)=O	none (no result: T cruzi growth-1)
C[C@H](CO)N1C[C@H](C)[C@H](CN(C)S(=O)(=O)c2ccccc2)OCc2ccccc2-c2c(n(C)c3ccccc23)C1=O	none (no result: T cruzi growth-1)
C[C@@H]1CN([C@@H](C)CO)S(=O)(=O)c2ccc(-c3ccccc3F)cc2O[C@@H]1CN(C)Cc1cccnc1	T cruzi growth-1 101 | T cruzi growth-2 105 | T cruzi growth-3 inactive | NIH3T3 tox 69 | 3T3 cytotox 2 71
C[C@H](CO)N1C[C@H](C)[C@@H](CN(C)Cc2cccc(F)c2)Oc2cc(-c3ccc(F)cc3)ccc2S1(=O)=O	none
C[C@H](CO)N1C[C@H](C)[C@H](CN(C)S(=O)(=O)c2cn(C)cn2)Oc2ncc(-c3ccc(F)cc3)cc2C1=O	none (no result: T cruzi growth-1)
CCCN(C)C[C@H]1OCCCC[C@@H](C)Oc2ccc(NS(=O)(=O)c3cn(C)cn3)cc2C(=O)N([C@H](C)CO)C[C@H]1C	none
CN(C)C(=O)c1cccc(-c2ccc3c(c2)[C@H]2[C@H](CCN2S(=O)(=O)c2ccccc2)[C@@H](CO)N3)c1	T cruzi growth-1 100 | T cruzi growth-2 96 | T cruzi growth-3 inactive | NIH3T3 tox inactive | 3T3 cytotox 2 inactive
C[C@H](CO)N1C[C@H](C)[C@@H](CN(C)S(C)(=O)=O)Oc2ccc(NS(=O)(=O)c3cccs3)cc2C1=O	none (no result: C diff HTS)
C[C@@H]1CN([C@@H](C)CO)S(=O)(=O)c2ccc(C#CCC3CCCC3)cc2O[C@H]1CN(C)C(=O)CN(C)C	none
OC[C@H]1[C@H](c2ccc(-c3ccccc3F)cc2)[C@@H]2CN(Cc3cncnc3)CCCCN12	T cruzi growth-1 108 | T cruzi growth-2 108 | T cruzi growth-3 inactive | NIH3T3 tox inactive | 3T3 cytotox 2 36
C[C@@H]1CCCCO[C@@H](CN(C)Cc2ccc(C(=O)O)cc2)[C@H](C)CN([C@H](C)CO)C(=O)c2cc(NC(=O)Nc3ccc(C(F)(F)F)cc3)ccc2O1	none
COc1cccc(NC(=O)N(C)C[C@H]2Oc3cc(C#Cc4ccc(F)cc4)ccc3S(=O)(=O)N([C@H](C)CO)C[C@H]2C)c1	none
C[C@@H]1CN([C@@H](C)CO)S(=O)(=O)c2ccc(C3=CCCC3)cc2O[C@H]1CN(C)C(=O)c1ccccc1	none
COc1cccc(S(=O)(=O)Nc2ccc3c(c2)[C@H]2C[C@H](CC(=O)NCc4ccc(Cl)cc4)O[C@@H](CO)[C@H]2O3)c1	T cruzi growth-1 146 (no result: C diff HTS) | T cruzi growth-2 108 | T cruzi growth-3 inactive | NIH3T3 tox inactive | 3T3 cytotox 2 inactive
C[C@H](CO)N1C[C@H](C)[C@@H](CN(C)Cc2ccc(Oc3ccccc3)cc2)Oc2ccc(NC(=O)Nc3ccc(C(F)(F)F)cc3)cc2C1=O	none (no result: C diff HTS)
COc1cc(CN2CC3(CN(C(=O)NC(C)C)C3)c3c(n(C)c4cc(OC)ccc34)[C@@H]2CO)cc(OC)c1	none (no result: T cruzi growth-1)
